The record followed here is PubChem BioAssay.

The nature of assay [1]: Wnt pathway potentiators raising nuclear beta-catenin – imaging, WNT3A-conditioned medium, mouse C2C12, NPC library, primary screen (AID 1117326). The following applies: stronger effect = higher value.
The nature of assay [2]: stimulators of insulin release from INS-1E, primary screen, cell-based, 5 mM glucose, NPC library (AID 1117329;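 active = compound raises insulin release from rat beta cells at 5 mM glucose, no numeric limit stated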). The following applies: rat INS-1E insulin secretion, at 10 µM, stronger effect = higher value.
Assay [3] is described as follows: inhibition of endothelial tube formation, primary screen, imaging, VEGF stimulated, CD31 staining, tube area, NPC library (AID 1117340;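 active = compound that reduces growth-factor-driven endothelial tube area in a mixed cell culture, no cutoff stated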). The settings on record: VEGF-stimulated ADSC/ECFC co-culture, at 10 µM, stronger effect = higher value.
Assay [4] is described as follows: GLP1 release stimulators, primary, NCI-H716, NPC library (AID 1117341;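 active = compound raises GLP1 secretion from the human gut endocrine cells, with no numeric limit stated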). The settings on record: NCI-H716 cells, at 10 µM, stronger effect = higher value.
Assay [5] can be described thus: growth inhibition of GSK3B-pretreated HCT116 cells – cell-based, CellTiter-Glo, 0.2 to 20 µM (AID 1117336;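 active = compounds lowering colon cancer cell viability after pretreatment blocking the GSK3B kinase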). The following applies: HCT116 viability after GSK3B inhibitor, at 20 µM, stronger effect = higher value. On the technique in general: In ATP-based viability assays light output follows the ATP content of the culture.
The nature of assay [6]: HCT116 colon cancer cell growth inhibition, primary screen, CellTiter-Glo luminescence, NPC library (AID 1117342;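 active = compounds that lower survival of HCT116 colon cancer cells in the luminescence readout, no numeric limit stated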). The settings on record: at 20 µM (top of the series).
The nature of assay [7]: reduced SW480 viability measured with CellTiter-Glo, NPC library, primary (AID 1117343;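 active = compounds that lower viability of the colon cancer cells in the luminescence readout, with no numeric limit stated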). The settings on record: CellTiter-Glo luminescence; at 20 µM (top of the series) unless noted.
A short description of assay [8]: NPC library primary testing for decreased DLD-1 cell viability via CellTiter-Glo (AID 1117346;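 active = compounds that lower survival of DLD-1 colon cancer cells in the luminescence readout, no cutoff given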). The following applies: DLD-1 viability, CellTiter-Glo luminescence; at 20 µM (top of the series).
Assay [9] concerns the target NAD(+) hydrolase SARM1 (Homo sapiens) (UniProt Q6SZW1). Kind of assay: blocking NAD cleavage by SARM1 SAM-TIR – cell lysate, NAD-Glo luminescence (AID 1508614;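 active = compound whose remaining NAD level is above about 45 nM, limit read from the data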;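 also: higher remaining NAD means stronger inhibition of SARM1 NADase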). The settings on record: SAM-TIR HEK293T lysate NADase, at 1 µM, stronger effect = higher value.
For assay [10], the target named is Mitogen-activated protein kinase 7 (Homo sapiens) (UniProt Q13164). Kind of assay: Gal4-ERK5 driven luciferase induction – cell-based, HTS, primary screen (AID 1508626;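 active = luciferase signal above three times the same-plate solvent-only control wells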;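 also: luciferase driven by Gal4-ERK5 fusion binding five Gal4 sites before minimal TATA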). The following applies: HeLa Gal4-ERK5 transactivation, 18 h, at 5 µM, stronger effect = higher value.

Calls of active or inactive are those of the source. Rule as the data show it, unless noted: active = nuclear beta-catenin stimulation mostly above about 4.2% (no sharp cut-off); inactive = mostly below about 10%.

Chain of Mitogen-activated protein kinase 7 (Homo sapiens) (Q13164 whole entry, looked up, the tested form may be a part): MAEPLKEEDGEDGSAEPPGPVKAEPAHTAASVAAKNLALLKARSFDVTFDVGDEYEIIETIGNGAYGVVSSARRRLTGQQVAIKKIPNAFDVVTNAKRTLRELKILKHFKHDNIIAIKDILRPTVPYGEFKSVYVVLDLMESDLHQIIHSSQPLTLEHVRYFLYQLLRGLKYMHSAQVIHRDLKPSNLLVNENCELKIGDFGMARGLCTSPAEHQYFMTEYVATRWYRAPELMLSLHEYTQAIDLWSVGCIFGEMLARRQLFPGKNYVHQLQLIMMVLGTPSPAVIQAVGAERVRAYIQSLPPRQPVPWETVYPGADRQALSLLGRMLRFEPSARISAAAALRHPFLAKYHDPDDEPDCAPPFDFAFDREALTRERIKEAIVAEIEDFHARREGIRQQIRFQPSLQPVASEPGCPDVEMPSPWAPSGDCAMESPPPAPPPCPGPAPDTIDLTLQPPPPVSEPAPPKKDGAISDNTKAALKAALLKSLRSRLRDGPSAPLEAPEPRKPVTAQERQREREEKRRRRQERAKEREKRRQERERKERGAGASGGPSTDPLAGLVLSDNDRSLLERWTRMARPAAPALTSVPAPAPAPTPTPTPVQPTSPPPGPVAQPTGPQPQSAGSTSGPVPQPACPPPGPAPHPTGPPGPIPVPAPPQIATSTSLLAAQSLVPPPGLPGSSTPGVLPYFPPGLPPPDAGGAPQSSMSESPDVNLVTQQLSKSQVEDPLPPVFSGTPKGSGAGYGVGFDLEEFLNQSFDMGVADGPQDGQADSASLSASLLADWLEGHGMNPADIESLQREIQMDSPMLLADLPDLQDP
Chain of NAD(+) hydrolase SARM1 (Homo sapiens) (Q6SZW1 whole entry, looked up, the tested form may be a part): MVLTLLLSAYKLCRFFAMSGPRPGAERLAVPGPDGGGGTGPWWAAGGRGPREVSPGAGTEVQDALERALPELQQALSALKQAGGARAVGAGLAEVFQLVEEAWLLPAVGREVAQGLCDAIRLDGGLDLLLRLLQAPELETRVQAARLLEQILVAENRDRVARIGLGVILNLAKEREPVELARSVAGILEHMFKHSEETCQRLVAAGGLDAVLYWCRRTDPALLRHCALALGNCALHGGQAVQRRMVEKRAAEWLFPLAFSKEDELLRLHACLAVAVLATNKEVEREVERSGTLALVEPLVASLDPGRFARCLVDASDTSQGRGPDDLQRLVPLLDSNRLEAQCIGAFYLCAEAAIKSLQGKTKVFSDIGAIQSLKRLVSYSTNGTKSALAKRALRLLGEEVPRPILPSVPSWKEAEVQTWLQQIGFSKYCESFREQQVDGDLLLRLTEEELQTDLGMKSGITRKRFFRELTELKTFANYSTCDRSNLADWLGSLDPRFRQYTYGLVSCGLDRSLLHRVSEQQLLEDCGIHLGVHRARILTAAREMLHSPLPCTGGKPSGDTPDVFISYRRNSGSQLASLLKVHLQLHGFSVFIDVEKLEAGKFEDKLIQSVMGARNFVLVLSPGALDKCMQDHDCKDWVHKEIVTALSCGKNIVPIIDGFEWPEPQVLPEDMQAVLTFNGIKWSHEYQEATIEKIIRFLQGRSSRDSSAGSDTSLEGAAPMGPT

For the compound `CCOc1cc(NC(C)=O)ccc1C(=O)OC`, the nuclear beta-catenin stimulation in assay [1] (at 10 µM) is 2.6% (inactive); in assay [1] (stimulation, at 2 µM), 2%. For the same compound, the insulin secretion stimulation in assay [2] is 4.4% (inactive). Also, the tube area decrease in [3] is 11.7% (inactive). In addition, the GLP1 secretion stimulation in assay [4] was 0.3% (inactive).
Regarding `C[C@]12CC[C@@H]3c4ccc(O)cc4CC[C@H]3[C@@H]1CC[C@@H]2OC(=O)CCC1CCCC1`, the nuclear beta-catenin stimulation in assay [1] (at 10 µM) was 28.4% (inactive); in assay [1] (stimulation, at 2 µM) it was 2.5%. Also, in assay [2], the insulin secretion stimulation is 0.5% (inactive). The viability decrease in [5] is -8.5% (inactive). For the same compound, in assay [3], the tube area decrease was 110% (active). Also, in assay [4], the GLP1 secretion stimulation was 3.6% (inactive). The inhibition of viability in [6] is 6.73% (inactive). Moreover, the viability decrease (inhibition) was 27% (inactive) in assay [7] and -23.3% (inactive) in assay [8]. For the same compound, the remaining NAD in assay [9] was 10 nM (inactive). In addition, the luciferase signal in assay [10] was 84 AU (inactive).
Consider `Cc1c(C)n(CCN(C)C)c2ccc(C(=O)OCCN(C)C)cc12`, for which the nuclear beta-catenin stimulation in assay [1] (at 10 µM) was 1.1% (inactive); in assay [1] (stimulation, at 2 µM) it was 14.1%. Further, the insulin secretion stimulation in [2] is 0.4% (inactive). Further, in assay [5], the viability decrease was 41.2% (inactive). In addition, the inhibition of viability in assay [6] was 27.7% (inactive). For the same compound, the viability decrease (inhibition) is 71.7% (active) in assay [7] and 0.9% (inactive) in assay [8].
`CCCCC(=O)O[C@]1(C(=O)CO)CC[C@H]2[C@@H]3CCC4=CC(=O)CC[C@]4(C)[C@H]3[C@@H](O)C[C@@]21C`: the nuclear beta-catenin stimulation in assay [1] (at 10 µM) is -1.9% (inactive); in assay [1] (stimulation, at 2 µM) it was 0.1%. In addition, in [2], the insulin secretion stimulation was 1.5% (inactive). The viability decrease in assay [5] was -12.8% (inactive). Also, the tube area decrease in assay [3] is -17.7% (inactive). In addition, the GLP1 secretion stimulation in assay [4] is -1.5% (inactive). In assay [6], the inhibition of viability is 7.7% (inactive). In addition, the viability decrease (inhibition) in assay [7] is 6.4% (inactive); in assay [8], -15.9% (inactive). The remaining NAD in [9] is 10 nM (inactive). The luciferase signal in [10] is 72 AU (inactive).
On to `C#C[C@]1(OC(C)=O)CC[C@H]2[C@@H]3CCC4=C/C(=N/O)CC[C@@H]4[C@H]3CC[C@@]21CC`, for which the nuclear beta-catenin stimulation in assay [1] (at 10 µM) is 3.7% (inactive); in assay [1] (stimulation, at 2 µM), 2.1%. Further, the insulin secretion stimulation in assay [2] was -0.2% (inactive). In addition, in assay [5], the viability decrease was 98.8% (active). Also, the tube area decrease in assay [3] is 99% (active). Also, the GLP1 secretion stimulation in [4] is -2.6% (inactive). The inhibition of viability in assay [6] was 99.1% (active). For the same compound, the values for the viability decrease (inhibition) in assay [7] and in assay [8] were 102% (active) and 101% (active), respectively. Besides, the luciferase signal in assay [10] was 24 AU (inactive).
As for `CC(COc1ccccc1)NN` (centres undefined), the nuclear beta-catenin stimulation is 1.8% (inactive) in assay [1] (at 10 µM) and 5.4% in assay [1] (stimulation, at 2 µM). For the same compound, the viability decrease in assay [5] is 26.7% (inactive). Also, in assay [3], the tube area decrease is 1.6% (inactive). Also, in [6], the inhibition of viability was 8% (inactive). Besides, the viability decrease (inhibition) is 19.2% (inactive) in assay [7] and 7.4% (inactive) in assay [8].
Regarding `CC(=O)NC(=O)c1ccccc1O`, the nuclear beta-catenin stimulation in assay [1] (at 10 µM) was 4.6% (inactive); in assay [1] (stimulation, at 2 µM), 0.9%. In addition, the insulin secretion stimulation in [2] was -0.5% (inactive). Also, the GLP1 secretion stimulation in [4] was -0.9% (inactive).
For the compound `NC(=O)C1(N2CCCCC2)CCN(CCCN2c3ccccc3CCc3ccc(Cl)cc32)CC1`, the nuclear beta-catenin stimulation was 1.5% (inactive) in [1] (at 10 µM) and 12.3% in [1] (stimulation, at 2 µM). For the same compound, the viability decrease in [5] was 99.5% (active). Moreover, the tube area decrease in assay [3] is 109% (active). The inhibition of viability in assay [6] is 99.4% (active). In addition, the viability decrease (inhibition) in assay [7] and in [8] was 102% (active) throughout.
As for `COc1ccc(/C=N/NC(=O)c2ccncc2)cc1OC`, the nuclear beta-catenin stimulation is 3.6% (inactive) in assay [1] (at 10 µM) and 8% in assay [1] (stimulation, at 2 µM). The viability decrease in assay [5] is 2.5% (inactive). In assay [3], the tube area decrease was 12.2% (inactive). In addition, the inhibition of viability in assay [6] was 11.9% (inactive). Also, the viability decrease (inhibition) in [7] is -1% (inactive); in assay [8], -0.1% (inactive).
